Inconclusive results are not listed. Calls of active or inactive are those of the source. The call rests on the fitted dose curve; in most records, active means well fitted curve in the direction sought with a large enough effect; inconclusive means small, poorly fitted or top-dose-only effect, or another doubt; inactive means no such curve, though single readings can be large; an effect the other way counts as inactive or inconclusive.
How the values were obtained:
[1] = qHTS to identify inhibitors of the type 1 interferon - major histocompatibility complex class I in skeletal muscle: primary screen against the NCATS LOPAC collection (AID 1347405);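 further: lytic HiBiT luminescence reporting HLA-B protein level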
Summary of the method: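 Luminescence from HiBiT fused to endogenous HLA-B in CRISPR-engineered human myoblasts served as the read-out. Cells received 4.0 ng/ml IFN-beta plus compound (seven concentrations, 1:4.3 steps, highest 46 uM final) for 24 hrs before lytic detection.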

[2] = qHTS for inhibitors of adenylyl cyclases using a fission yeast platform: a pilot screen against the NCATS LOPAC library (AID 1347410)
Summary of the method: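 S. pombe CHP2027 (AC9-GNAS-PDE4D2) carrying a PKA-repressed fbp1-GFP reporter was exposed to LOPAC compounds (final up to 57 µM) for 18 h at 30C in the dark, in EMM with histidine, lysine and uracil; GFP gain-of-signal read by laser scanning cytometry.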

[3] = Validation qHTS assay for inhibitors of Activation Induced Cytidine Deaminase (AID): UDG Counterscreen signal (AID 1347427)
Summary of the method: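 Counterscreen read of UDG activity (2 U/mL, 4/3x) in the FRET deamination format with AID (1 uM, 4/3x), DJC20/DJC23 substrates (250 nM, 4x), 4 h at room temperature. NaOH stop, fluorescence at 560 ex/665 em.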

[4] = Primary qHTS for inhibitors of La Crosse Virus (LACV) - induced cell death in SH-SY5Y cells (AID 1508616);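 further: top concentration of the series differs between compounds; higher means more rescue of cells from virus-induced death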
Summary of the method: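 Protection against LACV-induced cell death is scored in SH-SY5Y cells exposed to compounds and virus (0.01 MOI) for 6 days. Data normalized to virus-infected DMSO wells and virus-free DMSO wells.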

[5] = molecular target: Calcium and integrin-binding protein 1 (Homo sapiens) (UniProt Q99828); assay: Validation qHTS for Identification of Calcium Integrin Binding protein 1 (CIB1) Competitor (AID 1508618)
Sequence of Calcium and integrin-binding protein 1 (Homo sapiens) (Q99828 whole entry, looked up): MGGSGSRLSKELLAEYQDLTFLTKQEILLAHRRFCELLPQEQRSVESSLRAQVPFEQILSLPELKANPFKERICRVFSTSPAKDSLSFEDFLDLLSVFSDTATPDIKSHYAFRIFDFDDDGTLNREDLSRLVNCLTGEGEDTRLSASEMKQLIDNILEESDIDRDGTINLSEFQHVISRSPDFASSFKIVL
Summary of the method: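 CIB1-GST (1 uM final) incubated 15 min at room temperature with compounds (up to 114 uM), then FITC-labelled alphaIIb peptide (100 nM) added. FP read (Ex 480/Em 540) after 15 min, pH 7.4 buffer containing 5 mM CaCl2.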

[6] = Counterscreen qHTS for small molecule stabilizers of the endoplasmic reticulum resident proteome: GLuc-NoTag assay (AID 1508627);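 further: SH-SY5Y cells given compound then 100 nM thapsigargin to empty ER calcium; series mostly up to about 76 µM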
Summary of the method: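 Luminescence of Gaussia luciferase secreted into the medium (coelenterazine, 0.07x final, unlysed cells) was the read-out. Human SH-SY5Y neuroblastoma cells constitutively secreting untagged GLuc received compound for 19 h, then 100 nM thapsigargin for 4 h.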

[7] = Primary qHTS for small molecule stabilizers of the endoplasmic reticulum resident proteome: Secreted ER Calcium Modulated Protein (SERCaMP) assay (AID 1508630)
Summary of the method: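 GLuc-SERCaMP-expressing SH-SY5Y cells, pretreated 16 h with compound, are challenged with thapsigargin to empty ER calcium stores; after 4 h, coelenterazine is added directly to the medium and luminescence is imaged.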

[8] = qHTS to identify inhibitors of the type 1 interferon - major histocompatibility complex class I in skeletal muscle: primary screen against the NCATS Pharmaceutical Collection (AID 1347407);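 further: luminescence of HiBiT knocked into endogenous HLA-B as interferon-induced MHC class I level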
Summary of the method: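 Immortalized human myoblasts (C25cl48) with HiBiT knocked into endogenous HLA-B*08:01 were stimulated with 4 ng/ml IFN-beta and treated with compounds (8-point, 1:5, top 46 uM final) for 24 h at 37 C; HiBiT lytic luminescence read.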

[9] = molecular target: Protein phosphatase 1D (Homo sapiens) (UniProt O15297); assay: RapidFire Mass Spectrometry qHTS Assay for Modulators of WT P53-Induced Phosphatase 1 (WIP1) (AID 1347424);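 further: amount of dephosphorylated VEPPL-S-QETFS peptide product formed by WIP1; series mostly up to about 63 µM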
Sequence of Protein phosphatase 1D (Homo sapiens) (O15297 whole entry, looked up): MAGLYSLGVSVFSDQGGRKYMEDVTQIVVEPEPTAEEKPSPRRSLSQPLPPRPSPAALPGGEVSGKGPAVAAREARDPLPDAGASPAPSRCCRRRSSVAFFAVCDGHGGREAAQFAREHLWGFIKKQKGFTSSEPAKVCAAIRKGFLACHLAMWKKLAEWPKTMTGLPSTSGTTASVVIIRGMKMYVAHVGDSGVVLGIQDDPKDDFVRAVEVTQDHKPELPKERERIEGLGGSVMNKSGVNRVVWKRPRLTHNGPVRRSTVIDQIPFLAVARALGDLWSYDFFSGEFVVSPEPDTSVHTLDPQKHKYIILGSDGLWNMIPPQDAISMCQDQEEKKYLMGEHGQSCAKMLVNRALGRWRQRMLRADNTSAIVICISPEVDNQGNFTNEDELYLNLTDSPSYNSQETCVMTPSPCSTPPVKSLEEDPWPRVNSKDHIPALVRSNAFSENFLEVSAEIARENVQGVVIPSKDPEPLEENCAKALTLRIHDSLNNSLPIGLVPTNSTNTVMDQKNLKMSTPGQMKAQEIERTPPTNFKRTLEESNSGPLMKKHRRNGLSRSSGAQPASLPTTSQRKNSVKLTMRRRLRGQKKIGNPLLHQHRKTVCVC
Summary of the method: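 10 nM WIP1 + cpd, 1 h RT; + 2 uM VEPPL-pS-QETFS, 5 min RT; stop 0.5% formic acid; labelled product standard 1 uM; RapidFire MS. Buffer 50 mM Tris pH 7.5, 30 mM MgCl2, 1 mM TCEP.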

[10] = molecular target: Protein phosphatase 1D (Homo sapiens) (UniProt O15297); assay: Rhodamine-PBP qHTS Assay for Modulators of WT P53-Induced Phosphatase 1 (WIP1) (AID 1347425)
Summary of the method: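 The read-out is the change in Rhodamine-PBP fluorescence (f1 - f0, ex 525/em 598 nm) as Pi is released, read each minute for 11 min. Final reaction: 5 nM WIP1, 10 uM phosphopeptide VEPPL-pS-QETFS, 10 uM Rh-PBP, 50 mM Tris-HCl pH 7.5, 30 mM MgCl2. Compound was preincubated with enzyme for 1 hour at room temperature.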

[11] = molecular target: Calcium and integrin-binding protein 1 (Homo sapiens) (UniProt Q99828); assay: Primary qHTS for Identification of Calcium Integrin Binding Protein 1 (CIB1) Competitor (AID 1508620);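 further: GST tagged CIB1 binding a fluorescein labelled alphaIIb integrin peptide tracer; top concentration of the series differs between compounds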
Summary of the method: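 CIB1-GST (1 uM final) and compound incubated 15 min at room temperature before adding FITC-alphaIIb peptide tracer (100 nM final). Competition for binding read by fluorescence polarization (ex 480, em 540) after another 15 min at room temperature.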

[12] = qHTS for activators of dead-cell proteases activity screened against the NCATS CANVASS Library (AID 1347392);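 further: luminescence from protease leaking out of membrane-damaged cells cleaving impermeant substrate; rising signal means more cytotoxicity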
Summary of the method: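 Compounds are pin-transferred onto attached HepG2 cells, giving 11 final concentrations. After 5 h at 37C, AAF-aminoluciferin reagent is added and luminescence is recorded at room temperature.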

[13] = qHTS for inhibitors of ER calcium dysfunction: SERCaMP assay screened against the NCATS CANVASS Library (AID 1347393);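 further: series mostly up to about 77 µM; lower secreted reporter signal means inhibitor of ER calcium depletion; nearly all actives have a fitted effect of over 40% in size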
Summary of the method: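 Thapsigargin-induced ER calcium depletion drives GLuc-SERCaMP secretion from SH-SY5Y cells; compounds given 16 h beforehand were scored by lowered coelenterazine luminescence after 4 h challenge.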

[14] = Vero-766 cells viability qHTS against the NCATS CANVASS Library: Counterscreen for Zika virus inhibition assay (AID 1347394); further: series mostly up to about 46 µM; nearly all actives have a fitted effect of over 60% in size
Summary of the method: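 Uninfected Vero 766 (African green monkey) cells, 1000/well, attached overnight, then exposed 72 h at 37C to compounds (11-point qHTS). Viability read by CellTiter-Glo luminescence; media-only wells served as 100% inhibition.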

[15] = qHTS for inhibitors of Wild type Zika virus screened against the NCATS CANVASS Library (AID 1347396);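 further: ATP luminescence of surviving cells so rescue from viral cell killing; series mostly up to about 46 µM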
Summary of the method: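 Luminescent CellTiter Glo read-out of virus-induced cytotoxicity, 72 h post-infection, in Vero 766 cells. Compounds were tested at 11 concentrations; uninfected, vehicle-treated wells defined 100% inhibition.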

[16] = Viability qHTS for inhibitors of the SERCaMP assay screened against the NCATS CANVASS Library (AID 1347400); further: series mostly up to about 92 µM; nearly all actives have a fitted effect of over 70% in size
Summary of the method: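 SH-SY5Y SERCaMP MJH297 cells, 1000/well; 4 h settle, 37C/5% CO2; pin-transferred cpds; 48 h; CellTiter-Glo lum. Pos ctrl bortezomib 0.0001 - 4.6 uM.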

[17] = Redox Reaction Profiling qHTS: Assay Interference Panel against the NCATS CANVASS Library (AID 1347401)
Summary of the method: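 Cell-free redox surrogate: 5 uM resazurin + 200 uM DTT, 50 mM HEPES pH 7.3/50 mM NaCl; cpds pinned, 11-pt qHTS; Ex525/Em598 read t0 and t=15 min, dark.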

Measured: Potency

CN1C2CCC1CC(OC(=O)c1c[nH]c3ccccc13)C2 (stereo unspecified)
inactive: [1] | [2] | [3] | [4] | [5] | [6]

C[N+]1(CCCCC[N+]2(C)CCCC2)CCCC1
inactive: [1] | [2] | [3] | [4] | [5] | [7]

O=C(N/N=C/c1ccccc1O)c1ccncc1
inactive: [8] | [9] | [10] | [4] | [11]

CN1CCC[C@@H]1c1cccnc1
not listed: [1] | [2] | [3] | [5] | [6] | [10]
inactive: all other assays above

C[C@@H](CN(C)C)CN1c2ccccc2Sc2ccccc21
inactive: [8] | [9] | [10] | [4] | [11]

Cc1cc(O)c(C(C)C)cc1Cl
inactive: [8] | [9] | [10] | [4] | [11] | [7]

C[C@@H]1C[C@H]2[C@@H]3C[C@H](F)C4=CC(=O)C(Cl)=C[C@]4(C)[C@@]3(F)[C@@H](O)C[C@]2(C)[C@@]1(O)C(=O)CO
inactive: [8] | [9] | [10] | [4] | [11] | [7]

CCOc1ccc(NC(=O)CC(C)O)cc1 (stereo unspecified)
inactive: [8] | [9] | [10] | [4] | [11] | [7]

CCCCc1nc(Cl)c(CO)n1Cc1ccc(-c2ccccc2-c2nn[nH]n2)cc1
inactive: [8] | [9] | [10] | [4] | [11] | [7]

CCOC(=O)n1ccn(C)c1=S
inactive: [8] | [9] | [10] | [4] | [11] | [7]

Cc1nc2n(c(=O)c1CCN1CCC(c3noc4cc(F)ccc34)CC1)CCC[C@H]2O
inactive: [8] | [9] | [10] | [4] | [11] | [7]

O=C(Nc1ccc(Cl)c(Cl)c1)C1CC1
inactive: [8] | [9] | [10] | [4] | [11] | [7]

O=c1[nH]c(=O)n([C@H]2CCCO2)cc1F
inactive: [8] | [9] | [10] | [4] | [11]

CCCCN1CCCC1C(=O)Nc1c(C)cc(C)cc1C (stereo unspecified)
inactive: [8] | [9] | [10] | [4] | [11] | [7]

From PubChem BioAssay (NCATS)
